# Screens from PubChem BioAssay.
# The list is not random: actives were taken first. Their share in the collection is about 3%.
# TRb SRC2 PPI: qHTS for Inhibitors of the Interaction of Thyroid Hormone Receptor and Steroid Receptor Coregulator 2 | Thyroid hormone receptor beta (Homo sapiens), P10828 | TRbeta-SRC2 peptide binding, fluorescence polarization; receptor liganded with 1 µM T3 | Potency, µM (doses to about 106 µM), without a hit: at the top dose activity change, negative = inhibition, usual class: inhibitors | 280,000 compounds, 0.065% hits;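 note: plate controls were bound peptide for no effect and peptide without receptor for full effect; nearly all actives have a fitted effect of over 50% in size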
#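 Fluorescence polarization of 20 nM Texas Red SRC2 peptide (20-aa NR interaction domain) bound to 0.6 uM human TRb ligand-binding domain, with 1 uM T3, after 5 hr at ambient temperature; inhibition seen as decreased polarization.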
# Tau fibril ThT: qHTS for Inhibitors of Tau Fibril Formation, Thioflavin T Binding; Potency, µM (highest dose often 57.4 µM), for inactives: at the highest dose activity, negative = inhibition, hits mostly inhibitors; recombinant tau K18 P301L, heparin-induced fibrillization, ThT fluorescence; 270,000 compounds, 2.1% hits; Microtubule-associated protein tau (Homo sapiens), P10636; note: nearly all actives have a fitted effect of over 55% in size
# Target sequence (P10636 561-689 P618L limits assumed): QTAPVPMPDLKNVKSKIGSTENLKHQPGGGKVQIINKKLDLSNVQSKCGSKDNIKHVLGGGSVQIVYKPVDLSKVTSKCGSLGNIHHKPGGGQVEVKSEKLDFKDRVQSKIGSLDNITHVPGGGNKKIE
#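 Recombinant human tau K18 fragment […] carrying P301L, 15 uM unlabeled plus 0.24 uM Alexa 594-labeled, was fibrillized with 20 uM heparin in 100 mM sodium acetate pH 7 for 6 hr at 37 C; 30 uM ThT fluorescence read after 1 hr.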
# Tau FP inhib: qHTS for Inhibitors of Tau Fibril Formation, Fluorescence Polarization | Microtubule-associated protein tau (Homo sapiens), P10636 | K18 P301L tau heparin fibrillization, Alexa594 FP, 6 h | Potency, µM (series often up to 57.7 µM), inactives show at the top dose activity, negative = inhibition, actives largely listed as inhibitors | 280,000 compounds, 0.39% hits | AID 1468, 2008; note: nearly all actives have a fitted effect of over 55% in size
#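 Recombinant K18 P301L […], labeled with Alexa 594 at 0.24 uM over 15 uM unlabeled; heparin inducer 20 uM final; 37 C, 6 hr; FP endpoint.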
# TexasRed fluor: Total Fluorescence Counterscreen for Inhibitors of the Interaction of Thyroid Hormone Receptor and Steroid Receptor Coregulator 2. AID 1479, 2009. Potency, µM (top dose mostly 106 µM), for inactives: at the highest dose fluorescence change, negative = quenching. TRb/SRC2 Texas Red total fluorescence interference. 280,000 compounds, 0.29% hits; active = well fitted curve in either direction with a large enough effect; inconclusive = small, poorly fitted or top-dose-only effect
#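 Flags fluorescent or light-absorbing compounds by total fluorescence, S + 2P, at 555 nm excitation and 632 nm emission. Mixture: 20 nM Texas Red SRC2 peptide, 0.6 uM human TRb LBD, 1 uM T3, 5% DMSO; compound exposure 5 h at ambient temperature.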
# Tau fluor counter: Counterscreen qHTS for Inhibitors of Tau Fibril Formation, Fluorescence Polarization. tau K18 P301L (four-repeat tau fragment) Alexa594 fluorescence, heparin fibrillization. Potency, µM (titrated, usually from 57.7 µM), for inactives: at the highest dose activity change, negative = decrease. 280,000 compounds, 0.93% hits. AID 1463, 2008; note: nearly all actives have a fitted effect of over 55% in size
#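 Human K18 P301L tau (15 uM unlabeled plus 0.24 uM Alexa 594-labeled, final) in 100 mM sodium acetate pH 7 was mixed with compound and 20 uM heparin and incubated 6 hr at 37 C.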
# The depositor's hits bear a star; ? = inconclusive; / = no result shown; [ ] = another dose, or the depositor's remark. Unless noted, calls come from the whole dose curve; as a rule, active = well fitted curve in the direction sought with a large enough effect; inconclusive = small, poorly fitted or top-dose-only effect, or another doubt; inactive = no such curve, though single readings can be large; an effect the other way counts as inactive or inconclusive. Unless noted, % is set by controls: 0 for no effect and ±100 for the full control effect; potency is the fitted concentration of half-maximal effect.
SMILES,TRb SRC2 PPI,Tau fibril ThT,Tau FP inhib,TexasRed fluor,Tau fluor counter
COc1ccc(NC(=O)Cn2ncc3c2-c2ccccc2OC3)cc1Cl,1%,5%,?,-11%,?
O=c1n(-c2ccccc2)c(=O)n2n1CC[C@H]1/C(=N\OC[C@@H](O)COCc3ccco3)[C@H]3O[C@@H]3[C@@H](O)[C@@H]12,0%[11.2 µM],-18%[11.5 µM],-3%[11.6 µM],?,-17%[11.6 µM]
Cc1[nH][nH]c(=O)c1C(c1ccc(-c2cccc(C(=O)O)c2)o1)c1c(C)[nH][nH]c1=O,-22%,14µM*,?,-4%,-26%
Cc1[nH]n(-c2ccccc2)c(=S)c1C=Nc1ccc([N+](=O)[O-])cc1,-2%,25µM*,?,1%,-19%
O=C(/C(=C/O)N=Nc1ccccc1)c1ccncc1,-9%,14µM*,-3%,-4%,-19%
COc1ccc(N/C=C/C(=O)c2ccc3c(c2)OCO3)cc1OC,1%,5µM*,-5%,-1%,?
CCc1ccccc1NC(=O)CSc1nc2c(oc3ccccc32)c(=O)n1-c1ccccc1F,3%,-7%,?,-3%,-20%
CO[C@@H]1COC(=O)[C@H](CCSC)NC(=O)C/C=C\[C@@H](C)COC(=O)[C@@H]2CCCN2C(=O)C/C=C\[C@H]1C,-1%[11.2 µM],-16%[11.5 µM],1%[11.6 µM],3%[11.2 µM],-16%[11.6 µM]
CCOC(=O)c1cc(NC(=O)c2ccc(C)cc2)c(=O)n2c1oc1ccc(Cl)cc12,11%,2%,-9%,4%,0%
CCOC(=O)Cc1csc(NC(=O)c2sc3nc4ccc(CC)cc4cc3c2N)n1,0%,8.9µM*,3%,-14%,-28%
CS(=O)(=O)c1ccc(-c2nc(-c3ccc(F)cc3)c(-c3ccncc3)[nH]2)cc1,1%,0%,-3%,-1%,-12%
Cc1ccc(NC(=O)Cn2c(=O)ccc3cc(S(=O)(=O)N4CCC(C)CC4)ccc32)c(C)c1,0%,0%,1%,-5%,-22%
Cc1cccc(N(CC(=O)Nc2cccc(Cl)c2C)S(C)(=O)=O)c1C,1%,-1%,-3%,-4%,-20%
Cn1c(N)c(C(=O)COC(=O)c2cc(-c3ccccc3)nc3ccccc23)c(=O)n(Cc2ccccc2)c1=O,8%,-1%,14µM*,-3%,?
COC(=O)C/C=C\[C@@H](C)[C@@H](/C=N\O[C@@H](C)c1cn([C@H]2COC[C@H]2O)nn1)OC,0%[11.2 µM],-1%[11.5 µM],-1%[11.6 µM],2%[11.2 µM],-4%[11.6 µM]
Nc1ccc(N2CCN(c3ccc(F)cc3)CC2)cc1,1%,13µM*,-7%,-2%,?
Cc1[nH]n(-c2ccccc2)c(=O)c1N=Nc1nccs1,-4%,13µM*,8%,-6%,-28%
COc1ccc(COC(=O)N/N=C2/C[C@@H](O)[C@@H](O)[C@@H]3[C@@H]4C(=O)N(Cc5ccc6c(c5)OCO6)C(=O)[C@H]4CC[C@H]23)cc1,5%[11.2 µM],-19%[11.5 µM],-14%[11.6 µM],-3%[11.2 µM],-25%[11.6 µM]
O=C(N/N=C/c1ccncc1)C1CC1(c1ccccc1)c1ccccc1 (stereo unspecified),-12%,?,-7%,-3%,?
CCOc1cc(/C=N/Nc2nc(-c3cccs3)c(NC(C)=O)s2)ccc1O,5%,25µM*,-12%,-3%,?
